A selection: hits, their analogues and other compounds. The true share with any hit is near 12%.
HP1b binding inh – HP1-beta chromodomain-methylated histone interaction inhibition. P83916. AlphaScreen HP1-beta / biotin-H3K9me3 peptide binding. Potency, µM (doses to about 114 µM), for inactives: top-dose activity change, negative = inhibition, actives largely listed as inhibitors. 390,000 tested, 0.56% active. AID 540317; also: nearly all actives have a fitted effect of over 70% in size
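HP1-beta protein (50 nM final) preincubated 30 min at room temperature with biotinylated H3(1-18)K9me3 peptide (50 nM) in PBS pH 7.4, 0.01% Tween-20, then compound added for 30 min. AlphaScreen streptavidin donor/nickel chelate acceptor beads (10 ug/mL final), 30 min dark, luminescence read.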
Sfp PPTase inh – inhibitors of Bacillus subtilis Sfp phosphopantetheinyl transferase | Q9F4F7 | Biochemical Sfp PPTase activity, qHTS | Potency, µM, inactives show largest response in the series, negative = inhibition, actives largely listed as inhibitors | 310,000 tested, 3.5% active;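 also: the enzyme is Sfp with the accession as filed and its product quenches rhodamine fluorescence; 0% = enzyme reaction without inhibitor and -100% = no enzyme wells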
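Buffer: 50 mM Hepes-Na pH 7.6, 10 mM MgCl2, 0.01% Nonidet P-40, 0.01% BSA. Enzyme 15 nM, pre-exposed to compound 15 min; substrates then added and fluorescence change tracked over 30 min.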
G9a block – blocks human histone lysine methyltransferase G9a; G9a H3K9 monomethylation, AlphaScreen, 2 h; Potency, µM (series often up to 102 µM), without a hit: at the top dose activity, negative = inhibition, hits mostly inhibitors; 350,000 tested, 8.8% active; AID 504332; also: % is scaled to controls: 0 for no effect and ±100 for the full control effect; nearly all actives have a fitted effect of over 75% in size
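Signal arises when biotinylated H3K9 peptide, once monomethylated, bridges streptavidin donor and antibody-captured acceptor beads. Enzyme at 20 nM was preincubated 15 min with test compounds; peptide 500 nM and SAM 20 uM then reacted for 2 h.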
JMJD2A Tudor – inhibitors of human JMJD2A Tudor domain | 390,000 tested, 4.4% active | Potency, µM (highest dose often 114 µM), without a hit: at the highest dose activity change, negative = inhibition, usual class: inhibitors | AID 504339 | AlphaScreen JMJD2A-Tudor / H3K4me3 peptide binding; also: % is scaled to controls: 0 for no effect and ±100 for the full control effect; nearly all actives have a fitted effect of over 50% in size
BAZ2B block – blocks human BAZ2B | Q9UIF8 | AlphaScreen BAZ2B-H3K14Ac peptide displacement | Potency, µM (series often up to 114 µM), for the others: at the highest dose activity change, negative = inhibition, usual class: inhibitors | 360,000 tested, 4.4% active; also: % is scaled to controls: 0 for no effect and ±100 for the full control effect; nearly all actives have a fitted effect of over 60% in size
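BAZ2B 50 nM plus b-H3(5-23)K14Ac 50 nM, PBS pH 7.4/0.01% Tween-20, 30 min RT; compound added (max 110 uM), 30 min RT; streptavidin donor/Ni-chelate acceptor beads 10 ug/mL final, 20 min dark; AlphaScreen read.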
* hit, by the source's call; ? = inconclusive; . = not tested or not shown; ! = not confirmed by another sample; [ ] = remark or other dose. Calls follow the shape of the dose curve; as a rule, active = well fitted curve in the direction sought with a large enough effect; inconclusive = small, poorly fitted or top-dose-only effect, or another doubt; inactive = no such curve, though single readings can be large; an effect the other way counts as inactive or inconclusive. Potency is read from the fitted curve at half-maximal effect.

SMILES | HP1b binding inh | Sfp PPTase inh | G9a block | JMJD2A Tudor | BAZ2B block
CC(C)NC(=S)N/N=C1\CCCCC1C1CCCCC1 (configuration not stated) | -45% | -22% | 22µM* | ? | ?
CCOC(=O)N1CCN(c2c(NCCCN(CC)CC)c(=O)c2=O)CC1 | -3% | 14% | 69%[12.7 µM] | -18% | -35%
Cc1cccc(C(=O)NNS(=O)(=O)c2ccccc2[N+](=O)[O-])c1 | 8% | 6% | ? | ? | -7%
Cc1ccccc1-n1c(O)cc(=O)[nH]c1=S | 29% | 56µM* | 45µM* | 1% | -21%
COc1cccc(NC(C)C(=O)N2CC(C)OC(C)C2)c1 (configuration not stated) | 12% | 2% | . | 40% | 2%
N=C1/C(=C\c2ccc(-c3cccc(Cl)c3)o2)C(=O)N=C2SC=C(c3ccccc3)N12 | ? | 6.3µM* | 45µM* | ? | ?
CCCCN(C)CC(O)Cn1cc(/C=C/C(=O)c2ccc(OCC)cc2)c2ccccc21 (configuration not stated) | ? | 45µM* | 50µM*! | 50µM* | ?
N#Cc1cccc(NC(=O)C2CCN(S(=O)(=O)c3ccc4c(c3)CCCN4C(=O)C3CCC3)CC2)c1 | 20%[57 µM] | . | -3%[59 µM] | -17% | 0%
O=C(COC(=O)c1ccc2ncsc2c1)Nc1cccc(Cl)c1 | 39% | . | 4%[12.7 µM] | 0% | 2%
O=C(CSc1ccc(-c2ccc(F)cc2)nn1)NCc1ccco1 | 49% | 13% | -7%[59 µM] | -8%[57.1 µM] | -4%
CCN(CC)S(=O)(=O)c1ccc(C(=O)Nc2nnc(C(C)C)s2)cc1 | 25% | 11% | 35µM* | -29% | -5%
O=S(=O)(c1cc(Cl)ccc1Cl)N1CCNCC1 | 18% | 11% | 12% | -19% | 10%
CCc1ccc(-c2cn(C3CCCCC3)c(=S)[nH]2)cc1 | ? | 11% | ? | 28µM* | 18µM*
CC1CCc2nn(CC(=O)Nc3ccc(F)cc3F)cc2C1 (configuration not stated) | 50% | 14% | -12%[59 µM] | -12% | 10%
O=C(Nc1nc2ccccc2[nH]1)c1cccc([N+](=O)[O-])c1 | 34% | 30% | 8% | -20% | -29%
O=C(CNCC1CCCCC1)Nc1ccccc1N1CCCCC1 | -25% | ? | ? | -76%[57.1 µM] | ?
Cc1ccc(-c2cc(=O)c3cc(F)ccc3[nH]2)cc1 | 41% | 25% | -2% | -4% | 2%
O=C1C(=O)c2ccccc2C(O)=C1c1ccccc1F | -16% | 17% | ? | -24% | ?
Cc1ccc(N2C(=O)C3Sc4[nH]c(=O)sc4C(c4ccccc4)C3C2=O)cc1 (configuration not stated) | 6% | -4% | 51%[0.501 µM] | -34% | 50µM*
Cc1onc(-c2ccccc2)c1C(=O)NNC(=S)NC(=O)/C=C/c1cccs1 | 2% | 26% | 13µM* | -22% | 7%
CNC(=O)COC(=O)/C=C/c1c(C)nn(-c2ccccc2)c1C | 13% | 13% | 50µM* | 6% | 8%
COCCCNc1nc2c(-c3cccc(Br)c3)nnn2c2ccccc12 | 48% | . | 4%[59 µM] | 4% | 12%
Cc1ccc(N2C(=O)C3C4C=CC(C4)C3C2=O)cc1C (configuration not stated) | 13% | 18% | 2% | -1% | 2%
CCOC(=O)c1ccccc1NC(=O)Cn1c(=O)n(Cc2nc(-c3ccccc3)no2)c(=O)c2ccccc21 | 29% | . | -5%[59 µM] | -3% | -21%
CCc1cc2c(NCCN3CCCCC3)ncnc2s1 | 28% | -2% | 50µM* | ? | 4%
SMILES | HP1b binding inh | Sfp PPTase inh | G9a block | JMJD2A Tudor | BAZ2B block
N[C@@H]1CONC1=O | . | 17% | 20µM*! | . | -5%
c1ccc(COc2ncnc3c2ncn3CCCNCC2CCCO2)cc1 (configuration not stated) | 22% | . | . | -12% | .
CCCCn1c(-c2csc(CCC)c2)n[nH]c1=S | 20% | ? | 8.9µM* | ? | -4%
COCCn1c(=O)[nH]c2cc(C(=O)Nc3cc(OC)c(OC)c(OC)c3)ccc2c1=O | -21% | 8% | 19% | -16% | -3%
Cc1ccc(NC(=O)Cn2nnnc2-c2ccccc2N)cc1 | 2% | . | 2%[59 µM] | -27% | -4%
c1ccc(CNc2oc(-c3ccccc3)nc2-c2cccc3ccccc23)cc1 | . | -13% | . | . | .
Cc1ccc2ncc(C(=O)Nc3ccc(F)cc3F)c(=O)n2c1 | 25% | . | 0%[59 µM] | -10% | 0%
Nc1ncnc2c1ncn2[C@@H]1O[C@H](C(=O)NC2CC2)[C@@H](O)[C@H]1O | . | 5% | 34%[59 µM] | . | .
COCC(C)N=C1NN=C(c2ccc(NC(C)=O)cc2)CS1 (configuration not stated) | 20% | 40µM* | 11µM* | -17% | ?
CCSc1ncc(Cl)c(C(=O)N(Cc2ccccc2)Cc2ccco2)n1 | 55% | . | 17%[59 µM] | 2% | 24%
COc1cc(/C=N/NC(=O)c2cccc(S(=O)(=O)N3CCOCC3)c2)cc(OC)c1O | 17% | -8% | 40µM* | -19% | -13%
N#CC1=C(N)NC(SCC(=O)c2ccc(Cl)cc2)=C(C#N)C12CCCC2 | -3% | 50µM* | ? | -31% | 14%
Cc1ccc(C(=O)N2NC(c3ccccc3F)C3C(=O)N(c4cccc(C)c4)C(=O)C32)cc1 (configuration not stated) | 39% | 11% | ? | -16% | -30%
COC(=O)c1c(C)n(-c2ccc(OC)cc2)c2ccc(O)cc12 | -12% | 45µM* | ? | ? | ?
COc1ccc(CN2CCc3ccccc3C2)c(OC)c1 | ? | -19% | -128%[59 µM] | 2.8µM* | ?
NC(=O)c1ccc(-n2c(CCC(=O)O)ccc2-c2cccs2)cc1 | ? | -15% | 28µM* | -26% | -32%
Cc1ccc(C2CC(=O)N3CN(Cc4ccco4)CSC3=C2C#N)cc1 (configuration not stated) | ? | 2.2µM* | ? | 56µM* | -8%
NC(=O)CC(NC(=O)c1ccccc1)c1ccc(N2CCN(c3ccccn3)CC2)c([N+](=O)[O-])c1 (configuration not stated) | 30% | 10% | 79µM* | -29% | -37%
Cc1ccc(C(C)(c2ccc(N)cc2)c2ccc(N)cc2)cc1 | ? | . | . | 50µM* | .
Cc1cccc2sc(NC(=O)C3CCCO3)nc12 (configuration not stated) | 4% | 27% | 18%[59 µM] | -7% | -3%
S=C1NC2(CCCCC2)Nc2ccccc21 | 7% | -16% | 45µM* | -17% | ?
COc1ccc(-n2ncc3c(N4CCN(c5cccc(C)c5)C(C)C4)ncnc32)cc1 (configuration not stated) | 47% | . | 11%[59 µM] | -29% | 1%
CCOC(=O)c1c(CNCCN(CC)CC)n(C)c2cc(Br)c(OC)cc12 | -5% | 1% | 79µM* | -31% | ?
Cn1c(Cc2ccccc2)nnc1SCC(=O)c1ccc(Br)s1 | 3% | 20µM* | ? | -20% | -8%
C=CC(=O)O | . | 16% | ? | . | .
COc1c(OC)c(O)c2c(=O)cc(-c3c(O)cccc3O)oc2c1OC | 8% | 20µM* | 13%[12.7 µM] | -28% | -22%
Cc1cnn(C(=S)NCC2CCCO2)c1 (configuration not stated) | 47% | -25% | 32µM* | 4.5µM* | -2%
CCOC(=O)c1ccc(N2NC(=O)/C(=C/c3ccc(OC(=O)c4ccco4)c(OC)c3)C2=O)cc1 | . | ? | 32µM* | . | ?
